High-throughput results: PubChem, The Scripps Research Institute Molecular Screening Center
Most compounds without a hit are left out; they make up all but 3.5% or so of the library.
MITF primary: human MITF inhibition, primary screen. O75030. AlphaScreen MITF homodimerization, bead proximity signal. inhibition, % at 2.6 µM. 650,000 tested, 0.91% active. AID 1259374; in the data active means inhibition above about 50%;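 further: 0% = vehicle wells with protein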
FBW7 act: human FBW7 E3 ligase activation, primary screen. AlphaScreen FBW7–phospho-cyclin E peptide binding, activator screen. normalized activity (activation), % at 26.1 µM. 650,000 tested, 0.13% active; in the data active means normalized activity above about 1.9%;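 further: purified mutant Fbw7 with reduced substrate affinity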
Target sequence (Q969H0 whole entry, looked up): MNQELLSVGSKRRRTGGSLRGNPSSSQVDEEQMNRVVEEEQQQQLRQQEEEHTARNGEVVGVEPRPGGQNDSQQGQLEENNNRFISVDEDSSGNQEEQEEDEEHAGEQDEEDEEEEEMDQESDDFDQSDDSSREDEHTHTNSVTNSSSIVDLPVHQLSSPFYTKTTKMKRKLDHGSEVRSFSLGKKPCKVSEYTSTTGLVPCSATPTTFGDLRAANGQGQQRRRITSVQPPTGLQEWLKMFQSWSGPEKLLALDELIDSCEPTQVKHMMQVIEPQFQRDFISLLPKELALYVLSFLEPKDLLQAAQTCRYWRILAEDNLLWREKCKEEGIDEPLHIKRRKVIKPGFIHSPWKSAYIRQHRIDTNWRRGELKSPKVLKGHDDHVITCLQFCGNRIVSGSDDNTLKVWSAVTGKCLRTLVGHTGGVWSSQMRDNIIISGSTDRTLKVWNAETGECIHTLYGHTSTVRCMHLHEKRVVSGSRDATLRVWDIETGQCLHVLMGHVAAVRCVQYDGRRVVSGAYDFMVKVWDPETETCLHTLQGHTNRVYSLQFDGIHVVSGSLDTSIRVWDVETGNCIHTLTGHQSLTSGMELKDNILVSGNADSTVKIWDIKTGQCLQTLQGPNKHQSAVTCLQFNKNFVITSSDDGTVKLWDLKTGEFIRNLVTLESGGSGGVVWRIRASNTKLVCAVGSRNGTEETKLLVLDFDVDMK
GPR151 activ: activates the human receptor GPR151; Q8TDV0; PathHunter beta-arrestin GPR151 cells, luminescence; activation, % at 11.2 µM; 650,000 tested, 1% active; AID 1508602; in the data active means activation above about 4.9%;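 further: 0% = median of compound wells and 100% = cells with positive control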
TEAD-YAP block: TEAD-YAP interaction inhibition; HEK-TIYL cells, TEAD-Gal4/YAP UAS-luciferase luminescence; 640,000 tested, 1.4% active; inhibition, % at 9.12 µM; in the data active means inhibition above about 32%;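 further: 0% = median of test compound wells and 100% = reference inhibitor wells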
* = called active by the depositor.

O=[N+]([O-])c1ccc(NC(=S)NC2CCN(Cc3ccccc3)CC2)cc1 was read as MITF primary 0, FBW7 act 0, GPR151 activ -1 and TEAD-YAP block 34*.
CCSC1=NCCN1S(=O)(=O)c1ccc(NC(C)=O)cc1 was read as MITF primary 5, FBW7 act 0, GPR151 activ 3 and TEAD-YAP block 2.
For c1cncc(CNc2nc(NCc3cccnc3)c3ncn(-c4ccsc4)c3n2)c1 the results were MITF primary 5, FBW7 act 0, GPR151 activ 0 and TEAD-YAP block -16.
For Cc1cc(C=C2C(=O)NC(=S)NC2=O)c(C)n1-c1cccc(C(=O)O)c1 the results were MITF primary 78*, FBW7 act 0, GPR151 activ 2 and TEAD-YAP block -1.
For Clc1cccc(-c2cnc3ccc(NCCc4ccccn4)nn23)c1 the results were MITF primary -10, FBW7 act 0, GPR151 activ 1 and TEAD-YAP block 48*.
COc1ccccc1NC(=O)CSc1nc2ccsc2c(=O)n1Cc1ccc2c(c1)OCO2 was read as MITF primary 1, FBW7 act -1, GPR151 activ 1 and TEAD-YAP block 6.
Screening CC12CCC(C/C1=N\NC(N)=O)C2(C)C (stereo unspecified) returned MITF primary 1, FBW7 act 0, GPR151 activ -1 and TEAD-YAP block 4.
For Cn1nc(-c2ccc(F)cc2)nc2c(=O)n(C)c(=O)nc1-2 the results were MITF primary 18, FBW7 act 0, GPR151 activ -8 and TEAD-YAP block 89*.
COc1cccc(NS(=O)(=O)c2cc(C(=O)N3CCCC3)ccc2NCCc2ccc(OC)c(OC)c2)c1 was read as MITF primary 8, FBW7 act 0, GPR151 activ 0 and TEAD-YAP block 4.
COc1ccccc1C(=O)Oc1ccc(Cl)cc1NC1=NS(=O)(=O)c2ccccc21 was read as MITF primary -3, FBW7 act 0, GPR151 activ 0 and TEAD-YAP block -8.
For COc1cnc(Nc2ccc(N3CCOCC3)cc2)nc1Nc1ccccc1C(N)=O the results were MITF primary 7, FBW7 act 0, GPR151 activ 0 and TEAD-YAP block 55*.
CC1(C(=O)Nc2ccc3c(c2)OC2(CCCCC2)O3)CC1(Cl)Cl (stereo unspecified) was read as MITF primary 0, FBW7 act 0, GPR151 activ 2 and TEAD-YAP block -19.
For Clc1ccc(-n2ncc3c(NCCN4CCOCC4)ncnc32)cc1 the results were MITF primary -3, FBW7 act 0, GPR151 activ 1 and TEAD-YAP block 42*.
Screening O=C1Nc2cc(C(=O)N3CCN(Cc4ccc5c(c4)OCO5)CC3)ccc2NC1CSCc1ccc(F)cc1 (stereo unspecified) returned MITF primary 3, FBW7 act 0, GPR151 activ -1 and TEAD-YAP block 48*.
O=C(CCC1=NNC(=O)CC1)NCCN1Cc2ccccc2OC(c2ccccc2F)C1 (stereo unspecified) was read as MITF primary 5, FBW7 act 0, GPR151 activ 1 and TEAD-YAP block 0.
`COc1cccc(NC(=O)N2CCC3(CC2)NCCc2c3[nH]c3ccc(Cl)cc23)c1` gave MITF primary 15, FBW7 act 0, GPR151 activ 0 and TEAD-YAP block 48*.
For CC(C)Oc1ccccc1/C=C1/SC(N2CCN(C)CC2)=NC1=O the results were MITF primary -7, FBW7 act 0, GPR151 activ -1 and TEAD-YAP block -8.
Screening Oc1c(C(Nc2cccnc2)c2ccsc2)ccc2cccnc12 (stereo unspecified) returned MITF primary 18, FBW7 act 0, GPR151 activ 1 and TEAD-YAP block 50*.
Screening COc1cc(Nc2nccn3c(-c4ccccc4)cnc23)cc(OC)c1OC returned MITF primary -14, FBW7 act -1, GPR151 activ 0 and TEAD-YAP block 59*.
Cc1cc(OCC(=O)Nc2c(C)nn(Cc3ccc(F)cc3)c2C)ccc1[N+](=O)[O-] was read as MITF primary 10, FBW7 act 0, GPR151 activ 0 and TEAD-YAP block 54*.
`CCOC(=O)c1cccc2c1NC(c1ccc(C(=O)O)cc1)C1CC=CC21` (stereo unspecified) gave MITF primary 83*, FBW7 act -2, GPR151 activ 0 and TEAD-YAP block 8.
Screening CCOC(=O)c1ccc(Nc2ccc3nonc3c2[N+](=O)[O-])cc1 returned MITF primary 4, FBW7 act 0, GPR151 activ 1 and TEAD-YAP block 7.
Screening Clc1cccc(-c2cnn3c(N4CCOCC4)ccnc23)c1 returned MITF primary 18, FBW7 act 0, GPR151 activ -2 and TEAD-YAP block 77*.
Screening O=C(COc1cccnc1[N+](=O)[O-])NCCc1ccccc1 returned MITF primary -3, FBW7 act 0, GPR151 activ -2 and TEAD-YAP block 2.
`CCN(CC)CCCNC(=O)c1cc(C(=O)OC)cc([N+](=O)[O-])c1` gave MITF primary 2, FBW7 act 0, GPR151 activ 1 and TEAD-YAP block 0.
For COc1ccccc1NC(=O)Cn1cnc2sc(C(=O)NC3CCCC(C)C3C)c(C)c2c1=O (stereo unspecified) the results were MITF primary 12, FBW7 act 2.0*, GPR151 activ -1 and TEAD-YAP block -10.
For COC(=O)Cc1[nH]nc2c1C1(C(=O)N(Cc3ccccc3)c3ccccc31)C(C#N)=C(N)O2 (stereo unspecified) the results were MITF primary 10, FBW7 act 0, GPR151 activ 0 and TEAD-YAP block 7.
`CCN1CCc2c(sc(NC(=S)NC(=O)/C=C/c3ccccc3)c2C(N)=O)C1` gave MITF primary 10, FBW7 act 0, GPR151 activ 0 and TEAD-YAP block -3.
For Cc1ccc(C=Nc2ccccc2C(N)=O)s1 the results were MITF primary 4, FBW7 act 0, GPR151 activ 0 and TEAD-YAP block 36*.
For COc1cc(C(=O)Nc2sc3c(c2C#N)CCC(C)C3)cc(OC)c1OC (stereo unspecified) the results were MITF primary 9, FBW7 act 1, GPR151 activ 0 and TEAD-YAP block 9.
Screening COc1cccc(/C=C2\Oc3cc(O)cc(C)c3C2=O)c1 returned MITF primary 14, FBW7 act 0, GPR151 activ -10 and TEAD-YAP block 98*.
`CC(=O)OC(C(=O)NC1CCCCC1)c1cccc(F)c1` (stereo unspecified) gave MITF primary -3, FBW7 act 1, GPR151 activ -1 and TEAD-YAP block 0.
O=[N+]([O-])c1ccc(OS(=O)(=O)c2ccc3ccccc3c2)c2ncccc12 was read as MITF primary 2, FBW7 act -2, GPR151 activ 1 and TEAD-YAP block 48*.
Screening Cc1nn(C)c(C)c1-c1nc(NCCCN2CCCC2=O)c2ncn(-c3ccsc3)c2n1 returned MITF primary 16, FBW7 act 0, GPR151 activ -1 and TEAD-YAP block 56*.
